# Measurements as given in PMC4336329 (PLoS ONE, 2015).
# The campaign covered roughly 310,000 compounds. About 14,000 (4.5%) showed an effect of 50% or more. Effects have a minus sign here. The entries come from a sample that favours strong results as a whole.
# Target: human ether-à-go-go-related gene (hERG) potassium channel (human, UniProt Q12809)
# Test: primary screen, population patch clamp on CHO cells stably expressing hERG; higher = less effect of the substance
# 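Also: peak tail current of the secondary pulse compared with the same well before compound.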
# Sequence of human ether-à-go-go-related gene (hERG) potassium channel (Q12809 whole entry, looked up): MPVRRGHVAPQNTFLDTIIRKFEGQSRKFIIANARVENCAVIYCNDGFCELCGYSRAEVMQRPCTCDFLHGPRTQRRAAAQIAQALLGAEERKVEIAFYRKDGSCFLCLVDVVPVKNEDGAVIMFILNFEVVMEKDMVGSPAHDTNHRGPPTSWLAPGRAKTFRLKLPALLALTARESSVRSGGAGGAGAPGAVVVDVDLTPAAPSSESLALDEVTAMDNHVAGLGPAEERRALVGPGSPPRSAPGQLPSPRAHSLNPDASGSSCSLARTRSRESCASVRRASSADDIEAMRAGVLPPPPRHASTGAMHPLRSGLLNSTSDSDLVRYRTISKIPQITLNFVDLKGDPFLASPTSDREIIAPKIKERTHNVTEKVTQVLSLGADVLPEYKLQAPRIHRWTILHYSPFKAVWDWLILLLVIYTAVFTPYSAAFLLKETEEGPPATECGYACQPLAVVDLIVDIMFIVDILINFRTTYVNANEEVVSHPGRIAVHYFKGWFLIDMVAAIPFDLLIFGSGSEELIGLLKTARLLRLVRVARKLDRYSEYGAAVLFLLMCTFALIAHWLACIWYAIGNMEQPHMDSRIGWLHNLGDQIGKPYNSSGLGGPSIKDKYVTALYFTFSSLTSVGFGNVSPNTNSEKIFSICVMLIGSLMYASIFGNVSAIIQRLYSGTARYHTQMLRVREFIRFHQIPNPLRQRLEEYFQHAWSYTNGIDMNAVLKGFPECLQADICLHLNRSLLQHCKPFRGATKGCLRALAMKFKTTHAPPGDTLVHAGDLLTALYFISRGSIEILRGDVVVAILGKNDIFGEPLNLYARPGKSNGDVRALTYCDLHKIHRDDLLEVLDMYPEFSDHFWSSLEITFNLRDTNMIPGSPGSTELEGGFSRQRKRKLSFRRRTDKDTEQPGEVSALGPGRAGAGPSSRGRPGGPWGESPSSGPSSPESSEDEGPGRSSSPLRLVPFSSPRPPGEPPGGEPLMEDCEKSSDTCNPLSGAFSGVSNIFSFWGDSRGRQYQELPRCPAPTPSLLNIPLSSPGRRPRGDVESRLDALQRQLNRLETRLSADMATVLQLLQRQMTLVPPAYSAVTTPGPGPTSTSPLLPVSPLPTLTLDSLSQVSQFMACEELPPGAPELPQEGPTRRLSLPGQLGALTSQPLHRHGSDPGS
row,Compound,"hERG current change (%, negative = inhibition) at 10uM"
1,Cc1ccc(S(=O)(=O)N2CCN(C(=O)CSc3ccccn3)CC2)c(C)c1,-26.5%
2,CC1CCN(c2nc(NCc3ccco3)nc(N)c2[N+](=O)[O-])CC1,-11.9%
3,COc1cccc2c(N/N=C/c3ccco3)cc(C)nc12,-5.81%
4,CCC(=O)N1CCN(c2ccc(NC(=O)c3cc4ccccc4o3)cc2)CC1,-23.3%
5,Cc1ccc(N(CC(O)Cn2c3ccccc3c3ccccc32)S(C)(=O)=O)cc1 (centres unmarked),9.82%
6,O=C(OCc1ccccc1)/C(=C/c1cccc([N+](=O)[O-])c1)NC(=O)c1ccco1,-63.3%
7,COc1ccc(C(=O)NC(=S)NNC(=O)c2ccccc2C)cc1,17.7%
8,CCc1ccc(NC(=O)CSc2nc3ccccc3c(=O)n2CCCN2CCC(C)CC2)cc1,-67.2%
9,O=C1CC(N2CCN(C3CCc4ccccc4C3)CC2)C(=O)N1c1ccccc1 (centres unmarked),-64.6%
10,CC(CCc1ccco1)NC(=O)c1cc2c(-c3ccccc3F)nn(C)c2s1 (centres unmarked),-5.86%
11,C=C(C)CNC(=S)N/N=C(\C)c1ccc(-n2ccnc2)cc1,-37.7%
12,CCOC(=O)c1ccc(N2C(=O)Cc3ccccc3C2=O)cc1,20.9%
13,COC(=O)c1ccsc1NC(=O)CN1CCN(Cc2ccc3c(c2)OCO3)CC1,-78.4%
14,COC(=O)c1cc(S(=O)(=O)NCC2CCN(CCc3ccc(OC)cc3)CC2)c[nH]1,-67%
15,Cn1nccc1C(=O)N(CCN1CCCCC1)CC1CCCN(C2CCCC2)C1 (centres unmarked),-2.29%
16,CSc1ncc(CN2CCC(C(=O)Nc3cccc(-c4cscn4)c3)CC2)cn1,-35.7%
17,O=C(Cn1c2ccc(F)cc2c2nc3n(c(=O)c21)CCS3)Nc1ccccc1C(F)(F)F,15.6%
18,CCn1ncc(Br)c1C(=O)Nc1ccc(Cl)cn1,-7.49%
19,Cl.O=C(CCN1CCCCC1)Nc1cccc(Cl)c1,-35.9%
20,CN(C1CCCC1)C1CCN(C(=O)CNC(=O)/C=C/c2ccc(F)cc2)CC1,-62.6%
21,CCOc1cc2[nH]c(=S)n(C3CCN(Cc4ccccc4)CC3)c(=O)c2cc1OCC,17.6%
22,CC(NC(=O)CSc1nnc(-c2cc3cc(Cl)ccc3o2)n1C)c1ccccc1 (centres unmarked),-12%
23,Cc1ncc(C(=O)O)c(C(=O)O)c1N,13.4%

row,Compound,"hERG current change (%, negative = inhibition) at 10uM"
1,O=C(CCN1CCOCC1)Nc1c(-c2ccccc2)c2cc(Br)ccc2[nH]c1=O,-11.9%
2,C[C@@H](C(=O)O)[C@@H]1C[C@@]1(C)[C@@H](NC(=O)OCc1ccccc1)c1ccccc1,16.8%
3,CCN(CC(=O)NCc1ccc(Cl)cc1)C(=O)COc1ccc(Cl)cc1Br,-67.7%
4,O=C(/C=C/c1ccc(Cl)cc1Cl)N1CCN(c2ccccc2[N+](=O)[O-])CC1,-72.7%
5,OCCC1CN(Cc2cnn(-c3ccccc3Cl)c2)CCN1Cc1ccsc1 (centres unmarked),-11.7%
6,CSCC(=O)N1CCCC(CO)(CCCc2ccccc2)C1 (centres unmarked),-4.78%
7,CC(=O)N1CCC(C(=O)NC2CCCc3c2cnn3-c2cc(F)cc(F)c2)CC1 (centres unmarked),-4.52%
8,CC[N+](CC)(CC#Cc1ccccc1)CC#Cc1ccccc1.[Br-],-69.8%
9,Br.O=C(c1ccc(Br)cc1)c1sc(N2CCOCC2)nc1-c1ccccc1,-1.44%
10,O=c1[nH]c(NCCO)nc2c1C1(CCCCC1)Cc1ccccc1-2,7.03%
11,CCOC(=O)C1(CCOc2ccccc2)CCN(C(C)CSC)CC1 (centres unmarked),-55.3%
12,COCCCn1c(C23CC4CC(CC(C4)C2)C3)n[nH]c1=S,-5.2%
13,CN1CCN(C(=O)Nc2ccccc2)CC1.O=C(O)C(=O)O,23.2%
14,CC1CCC(C(C)C)C(OCC(O)CN2CCOCC2)C1.Cl (centres unmarked),-0.613%
15,CC(=C/c1ccc(C(C)C)cc1)/C=N/NC(=O)Cn1nnnc1N,17.3%
16,CC(=O)c1ccc(OCC(O)CN2CCC(C)CC2)cc1.Cl (centres unmarked),-31.6%
17,Cn1c(=O)n(CCCO)c(=O)c2c1nc1n2CCCN1Cc1ccccc1,-9.65%
18,CCC(O)(CC)C(=O)NN(C(=O)CCl)c1ccccc1,8.94%
19,CCC(COC)NCc1cn(-c2ccc(F)cc2F)nc1-c1ccccc1C (centres unmarked),-18%
20,CCN(CC)S(=O)(=O)c1cccc(NC(=O)COc2ccc(C#N)cc2OC)c1,-72.4%
21,O=C(Cc1ccccc1)N1CCN(C(=O)c2cccs2)CC1,6.2%
22,O=C(O)Cc1ccc(C(=O)c2cccs2)s1,11.8%
23,COc1ccc(Nc2nc(N)nc(CN3CCc4ccccc4C3)n2)cc1,-56.4%

row,Compound,"hERG current change (%, negative = inhibition) at 10uM"
1,O=C1NC(=O)C(=Cc2cc([N+](=O)[O-])ccc2N2CCCCC2)C(=O)N1,7.84%
2,COc1ccccc1NC(=O)N1CCN(c2ccc(F)cc2)CC1,-18.7%
3,Nc1nc(Oc2ccc(F)cc2)c(Br)c(=O)[nH]1,7.49%
4,COc1ccc(CCN=C(N)NS(=O)(=O)c2ccc(C)cc2)cc1OC,6.05%
5,COc1ccc(Br)cc1C1Nc2cccc3cccc(c23)N1,20.2%
6,CCOC(=O)c1oc2ccccc2c1COC(=O)CNC(=O)c1cccc(C)c1,3.66%
7,O=C(CC1Oc2ccccc2NC1=O)NCCc1ccccc1 (centres unmarked),-4.18%
8,CCC1=C/C(=C/c2sc3ccccc3[n+]2CC)CC(C)(C)C1.[I-],11.5%
9,COc1ccc(NCc2ccc3c(c2)OCO3)cc1Cl,-4.31%
10,CN(Cc1ccc(F)cc1)C(=O)c1ccc(NS(=O)(=O)c2ccc3[nH]c(=O)[nH]c3c2)cc1,12.1%
11,CC(=O)c1cccc(NC(=O)CSc2nc(=O)n(CCN3CCOCC3)c3c2CCCC3)c1,-11.2%
12,Cc1ccc(C(=O)N2CCCC(Nc3ccc(C)c(C)c3)C2)c(=O)[nH]1 (centres unmarked),-50.3%
13,O=C(Cn1c(SCC(=O)NC2CCCC2)nnc1-c1ccncc1)Nc1ccc2c(c1)OCO2,-11.7%
14,Cn1c(CCNC(=O)c2ccccc2F)nnc1SCC(=O)Nc1ccccc1F,3.44%
15,COCCn1c(SCC(=O)Nc2ccccc2OC)nnc1-c1ccco1,-13.6%
16,CN1CCN(C(=O)Nc2ccc3c(c2)N(C)C(=O)c2ccccc2S3)CC1,8.57%
17,Cc1ccc([C@@H]2[C@@H]3C(=O)N(C)C(=O)[C@@H]3[C@]3(Cc4ccccc4)C(=O)N(CCO)CC(=O)N23)o1,0.221%
18,CCOc1ccc(CC(=O)Nc2ccc(-c3ccc4nnc(C)n4n3)cc2)cc1,-40.4%
19,Cc1nn(-c2ccccc2)c(Cl)c1C(=O)NCCCCNC(=O)c1c(C)nn(-c2ccccc2)c1Cl,-2.76%
20,COC(=O)Cc1c(C)c2ccc(OC3CCCCC3=O)c(C)c2oc1=O (centres unmarked),3.77%
21,COc1ccc(NC(=O)CC(c2ccc(F)cc2)c2ccc(OC)cc2)cc1 (centres unmarked),23%
22,CCCOc1ccc(C2=CSC3=NCCN23)cc1Cl,-67.8%
23,COc1cc(/C=N/NC(=O)c2cc(C3CC3)[nH]n2)ccc1O,-12.7%

row,Compound,"hERG current change (%, negative = inhibition) at 10uM"
1,O=C(/C=C/c1ccc([N+](=O)[O-])cc1)NCCc1ccc(F)cc1,-60.3%
2,COc1nnc(-c2ccc(C)c(S(N)(=O)=O)c2)c2ccccc12,4.8%
3,O=C(Nc1ccc(Cl)cc1)C(c1ccccc1)N1CCOCC1 (centres unmarked),-27.6%
4,COc1ccc(OCC(=O)N/N=C(\C)c2ccc(-n3ccnc3)cc2)cc1,-42.6%
5,Cc1ccccc1OC1CCN(C(=O)C2CCC(=O)N(C3CCCC3)C2)CC1 (centres unmarked),3.16%
6,O=C(CN1CCCCCC1)N/N=C/c1ccc2ccccc2c1,-64.6%
7,Cc1[nH]c2ccc(C(=O)N3CCN(c4ccccn4)CC3)cc2c1C,-2.92%
8,Cc1ccc(S(=O)(=O)N(C)CC(=O)N2CCCc3ccccc32)cc1,-16.1%
9,CN(C)S(=O)(=O)c1ccc(N2CCCC2)c(C(=O)NC(c2ccccc2)c2ccccc2)c1,6.73%
10,CCOc1cccc(C(=O)Nc2ccc3c(c2)OCCO3)c1,3.35%
11,COc1ccc(CN2CCN(Cc3ccccc3)C(CCO)C2)cc1OC (centres unmarked),-30.7%
12,Oc1ccc(CN2CCN(Cc3ccccc3)CC2)c2cccnc12,-13.9%
13,CCOc1ccc(CNc2ccc(S(N)(=O)=O)cc2)cc1,-6.78%
14,O=C(c1oc(=O)c2ccccc2c1-c1ccccc1)N1CCC(O)CC1,-11.6%
15,COCCCNC(=O)c1cc2c(=O)n3cccc(C)c3nc2s1,7.44%
16,COc1ccc(NC(=O)c2cccc(C#N)c2)cc1NS(=O)(=O)c1ccc(F)cc1,8.63%
17,O=[N+]([O-])c1cc2c(cc1[N+](=O)[O-])OCCOCCOCCOCCO2,-59.3%
18,O=C(NCC(=O)N1CCOCC1)OCc1ccccc1,-30.8%
19,O=C(CCN1CCOCC1)N1CCCC(Nc2ccc(F)cc2)C1 (centres unmarked),13.7%
20,COc1ccc(S(=O)(=O)N(CC(=O)N2CCN(C)CC2)C2CCCCC2)cc1OC,-7.66%
